# Screening data as filed in PubChem BioAssay.
# D2 ag-1 – D2 dopamine receptor (human) agonism; P14416; HEK293 T-REx D2 cells, calcium flux agonist mode; activation, % at 2 µM; 340,000 compounds, 0.53% hits; AID 485358;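 active means activation over 3 SD above normal in the single-dose calcium agonist read, cut at about 30% in these data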; further: 0% is about no effect
# Target sequence (P14416 whole entry, looked up): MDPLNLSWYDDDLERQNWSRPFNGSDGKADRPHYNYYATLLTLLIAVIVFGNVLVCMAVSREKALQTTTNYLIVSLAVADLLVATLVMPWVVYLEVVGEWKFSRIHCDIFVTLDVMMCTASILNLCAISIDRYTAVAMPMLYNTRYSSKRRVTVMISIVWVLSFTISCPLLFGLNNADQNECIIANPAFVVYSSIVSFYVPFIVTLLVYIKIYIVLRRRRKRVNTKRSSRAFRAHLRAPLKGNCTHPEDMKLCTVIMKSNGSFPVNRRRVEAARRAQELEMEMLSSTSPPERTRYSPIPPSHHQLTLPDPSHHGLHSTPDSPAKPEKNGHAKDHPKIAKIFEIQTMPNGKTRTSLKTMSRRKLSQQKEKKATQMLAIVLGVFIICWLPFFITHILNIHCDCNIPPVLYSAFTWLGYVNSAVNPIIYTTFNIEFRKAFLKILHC
#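 Tetracycline-induced HEK293 T-REx cells with force-coupled D2 receptor, plated overnight at 30 C, loaded with no-wash calcium dye. After a 10 s baseline, compound was pin-added and calcium flux read kinetically for 180 s; calcium rises flagged agonists.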
# D2 ag-2 – agonists of human D2 dopamine receptor (beta-arrestin). activation, % (no concentration beside the values). 360,000 compounds, 0.084% hits. DiscoveRx PathHunter D2 beta-arrestin, luminescence, 90 min; 100% = 57 uM dopamine signal; in the data active means activation above about 40%; inconclusive means between about 15% and that limit
#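 DiscoveRx PathHunter D2 beta-arrestin cells (2,100/well) attached overnight, then compound-stimulated 90 min at 37 C in HBSS/10 mM HEPES/0.1% Tween-20 buffer; beta-galactosidase complementation read by luminescence after 1 h at ambient temperature. Dopamine 57 uM final (EC100) as control.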
# D2 PAM-1 – D2 dopamine receptor (human) potentiation; HEK293 T-REx D2, calcium flux, EC20 dopamine potentiation; potentiation, % at 10 µM; AID 485347; 340,000 compounds, 0.34% hits; P14416;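 active means potentiation over 3 SD above the plate norm, cut at about 30% in these data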; further: 0% is about no effect
#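 Tetracycline-induced HEK293 T-REx cells force-coupled to calcium signalling expressed D2; compounds were pin-added after a 10 s baseline, read kinetically 180 s, then an EC20 dopamine challenge followed with a further 180 s calcium read.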
# D2 PAM-2 – potentiates the human D2 dopamine receptor allosterically. DiscoveRx D2 beta-arrestin cells, luminescence, 90 min; 100% = 57 uM dopamine signal. P14416. 360,000 compounds, 0.23% hits. potentiation, % (no concentration beside the values); in the data active means potentiation above about 50%; inconclusive means mostly about 30% to 49%
#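 PathHunter D2 cells, attached overnight at 37 deg C, received compound in DMSO plus dopamine at EC20 (50 nM final) for 90 min at 37 deg C. Beta-arrestin recruitment was read as luminescence after 1 h with detection reagent at ambient temperature.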
# D2 antagonist – antagonists of human D2 dopamine receptor | P14416 | HEK293 TREx D2 cells, calcium flux, dopamine EC80 | inhibition, % at 10 µM | 340,000 compounds, 2% hits; in the data active means inhibition above about 30%; inactive means below that, where a call was filed; further: 0% is about no effect
#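 Read-out: kinetic calcium fluorescence (1 cycle/s) in inducible HEK293 T-REx D2 cells after an EC80 dopamine addition that followed 180 s compound preincubation. Loss of the dopamine response indicates antagonism.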
# Numbers without * were called inactive; ? = inconclusive; . = not tested or not shown. Most compounds without a hit are left out; they make up all but 2.4% or so of the library.
SMILES,D2 ag-1,D2 ag-2,D2 PAM-1,D2 PAM-2,D2 antagonist
O=C(Nc1cccs1)Nc1cccnc1Cl,-2,-3,-5,0,37*
CC1CC(C)CN(CCCNC(=O)CN2C(=O)CSc3ccc(S(=O)(=O)N4CCCCC4)cc32)C1 (stereo not given),0,-4,-3,-38,52*
Clc1cccc(CN2CCC(Cc3ccccc3)CC2)c1,.,-2,.,-16,.
COc1cc(C)nc(N2CCCC(C(=O)Nc3cc(Cl)ccc3OC)C2)n1 (stereo not given),1,1,81*,-1,7
Cc1cc(C)cc(N=c2c([N+](=O)[O-])nn(-c3cccc(Cl)c3)n2O)c1,-2,9,-11,97*,10
CCOC(=O)CN1C(=O)C(Sc2n[nH]c(-c3cccc(C)c3)n2)CCc2ccccc21 (stereo not given),-1,0,-22,-22,-13
COc1ccc(OC)c(N2C(=O)CC(Cc3ccc(C)cc3)C2=O)c1 (stereo not given),-1,0,35*,3,-2
CNC(=S)NC1CC2CCCC(C1)N2Cc1ccccc1OC (stereo not given),1,1,-8,-17,0
CN(C(=O)c1ccc(NC(=O)C2CCCN(C(=O)OC(C)(C)C)C2)cc1)C1CCCC1 (stereo not given),.,-1,.,-7,.
COc1ccc(/C=N/Nc2nnc(C)n2N)cc1OC,0,?,10,57*,-1
CN(Cc1ccncn1)C(=O)C1CCC(=O)N(Cc2cccc(C(F)(F)F)c2)C1 (stereo not given),0,-3,-2,-11,-8
O=C(NCc1ccc2c(c1)CCN2C(=O)c1ccc(Cl)cc1)c1ccco1,0,.,-33,.,.
COc1ccccc1CNC(=O)CN1C(=O)CSc2ccc(S(=O)(=O)N(C)C)cc21,0,.,0,.,.
Cc1ccc(S(=O)Cc2nc(-c3ccc(C(=O)NC(C)c4ccccc4)cc3)oc2C)cc1 (stereo not given),-1,.,4,.,.
O=C(NCCCN1CCCCC1)c1ccc(CS(=O)c2ccc(F)cc2)o1 (stereo not given),1,-2,-4,-4,32*
Cc1cc(C)c(C(=O)c2ccc(C(=O)NC(C)(C)C)cc2)c(C)c1,0,-1,0,-2,40*
COc1cccc(CC2(CO)CCN(Cc3ccc4cccc(F)c4n3)CC2)c1,0,1,-22,-23,62*
CCOC(=O)c1c(C)cccc1OCC(N)=O,-1,0,64*,-18,-2
CCN(C(=O)c1ccco1)c1nnc(-c2cccnc2)s1,0,-1,-7,1,12
COc1ccc(C2=NS(=O)(=O)N(C)C(C(=O)N3CCC(C(N)=O)CC3)=C2)cc1,1,4,0,-1,35*
Cc1ccc(-c2cc(C(=O)Nc3cc(C(=O)O)ccc3C)c3ccccc3n2)cc1,0,-2,32*,5,-30
O=[N+]([O-])c1ccc(NNS(=O)(=O)c2cc(Cl)ccc2Cl)nc1,1,11,11,-4,-7
COc1ccccc1/C=C/CN1CCN(Cc2ccc(C)o2)C(CCO)C1 (stereo not given),0,-4,-21,-17,49*
CCCN(CCC)C(=O)Cn1nnc2sc(-c3ccccc3)cc2c1=O,.,.,-2,.,.
N=C1/C(=C\c2coc3ccccc3c2=O)C(=O)N=C2SC=CN12,117*,-5,-4,-19,0
SMILES,D2 ag-1,D2 ag-2,D2 PAM-1,D2 PAM-2,D2 antagonist
CN1CCN(c2ccc(NC(=O)c3ccc(Br)o3)cc2)CC1,1,-1,-4,0,9
COc1ccc(N(Cc2cc3cc(OC)ccc3[nH]c2=O)S(=O)(=O)c2ccc(NC(C)=O)cc2)cc1,0,2,-20,50*,-7
C=CCc1ccccc1OCC(O)CN1CCN(c2ccccc2F)CC1 (stereo not given),27,1,-26,-37,66*
O=C(CCN1CCCCC1)Nc1cccc(Cl)c1,0,-2,-15,-25,57*
Cc1cccc(C)c1NCc1n[nH]c(=S)n1-c1ccccc1,-2,4,8,-3,51*
COc1ccccc1N1CCN(CCCCN2C(=O)c3ccccc3C2=O)CC1,.,-7,.,-35,.
N#Cc1ccccc1NC(=O)C(=O)NCC(c1ccc2c(c1)OCO2)N1CCOCC1 (stereo not given),0,.,-10,.,.
COc1ccc(OC)c(-c2noc(N3CCN(c4ccc(C(C)=O)cc4)CC3)n2)c1,-2,.,8,.,.
COc1ccccc1OCC(=O)NNC(=O)c1cccs1,0,-3,5,6,-3
Cc1cccc2cc(C#N)c(SCC(=O)N3CC(=O)Nc4ccccc43)nc12,3,-3,-2,8,34*
Cc1ccc(S(=O)(=O)Cc2ccc(C(=O)NCCCN3CCCC3=O)o2)cc1,1,-3,-3,1,34*
O=C1C(=NO)CC(c2ccccc2)N1c1ccccc1 (stereo not given),.,1,.,-14,.
Cc1cc(=O)[nH]c(SCC(=O)NCC2CCCO2)n1 (stereo not given),0,-5,-10,-2,34*
CCN(CC(=O)NCc1cccs1)C(=O)c1cccc(S(=O)(=O)N2CC(C)OC(C)C2)c1 (stereo not given),.,-5,.,-3,.
COCCCNCCCCOc1ccccc1-c1ccccc1,0,4,-22,-31,89*
CCC(C(=O)N1CCN(c2ccccc2)CC1)n1nc(C)c2sc3ccccc3c2c1=O (stereo not given),1,.,1,.,.
Nc1[nH]nc2ncc3cc4ccccc4nc3c12,0,-3,0,15,59*
CCOc1ccccc1N1C(=O)CC(N(O)c2ccccc2)C1=O (stereo not given),1,?,27,4,-13
O=c1[nH]c(C2CCN(S(=O)(=O)c3ccccc3)CC2)nc2c1nnn2Cc1cccc(Cl)c1,0,1,5,-1,32*
COc1ccc(CCNC(=O)c2oc(=O)c3ccccc3c2-c2ccccc2)cc1OC,0,.,0,.,.
Cc1ccnc(NC(=O)CCCc2c[nH]c3ccccc23)c1,-1,-1,7,5,-4
C#CCOCCOCCOCCNc1nc(N2CCN(C(=O)[C@H]([C@@H](C)CC)n3cc(CCCN=C(N)N)nn3)CC2)nc(N2CCN(C(=O)[C@H](CCCCN)n3cc(CCCC)nn3)CC2)n1,0,-3,2,-10,5
CCCCN(C)Cc1c(O)ccc2c(-c3ccccc3)cc(=O)oc12,0,-1,.,-43,64*
CN1CCN(CCOC2Cc3ccccc3Sc3ccc(Cl)cc32)CC1 (stereo not given),0,-2,-41,-37,88*
COc1ccc(CC(=O)NNC2=Nc3cccc4cccc2c34)cc1,0,-2,-23,-20,27
CCN1C=C(Cc2ccccc2C)C2=C(C1)C(c1ccccc1C)C(C#N)=C(N)O2 (stereo not given),.,0,0,-34,.
FC(F)(F)c1ccnc(N2CCN(Cc3cnc(-c4ccccc4)[nH]3)CC2)c1,0,1,-24,-20,90*
Cc1ccccc1-n1cc(CNCc2c(C(=O)N(C)C)nc3ccc(Cl)cn23)cn1,0,-5,-1,-25,1
